Measurements from PubChem BioAssay (Tox21).
Results filed as inconclusive are left out. Activity calls are given as the source filed them. Unless noted, calls come from the whole dose curve; as a rule, active = well fitted curve in the direction sought with a large enough effect in the repeat runs; inconclusive = weak or mixed curves; inactive = no such curve, though single readings can be large; an effect the other way counts as inactive or inconclusive.

Key:
[1] = qHTS assay to identify aromatase inhibitors - cell viability counter screen (AID 743084);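 note: cells stimulated with testosterone during compound exposure; nearly all actives have a fitted effect of over 55% in size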
[2] = target: Aryl hydrocarbon receptor (Homo sapiens) (UniProt P35869); assay: qHTS assay to identify small molecule that activate the aryl hydrocarbon receptor (AhR) signaling pathway (AID 743085);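 note: HG2L7.5c1 human HepG2 liver cells with stably integrated DRE-driven firefly reporter; series mostly up to about 70 µM; nearly all actives have a fitted effect of over 15% in size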
Sequence of Aryl hydrocarbon receptor (Homo sapiens) (P35869 whole entry, looked up): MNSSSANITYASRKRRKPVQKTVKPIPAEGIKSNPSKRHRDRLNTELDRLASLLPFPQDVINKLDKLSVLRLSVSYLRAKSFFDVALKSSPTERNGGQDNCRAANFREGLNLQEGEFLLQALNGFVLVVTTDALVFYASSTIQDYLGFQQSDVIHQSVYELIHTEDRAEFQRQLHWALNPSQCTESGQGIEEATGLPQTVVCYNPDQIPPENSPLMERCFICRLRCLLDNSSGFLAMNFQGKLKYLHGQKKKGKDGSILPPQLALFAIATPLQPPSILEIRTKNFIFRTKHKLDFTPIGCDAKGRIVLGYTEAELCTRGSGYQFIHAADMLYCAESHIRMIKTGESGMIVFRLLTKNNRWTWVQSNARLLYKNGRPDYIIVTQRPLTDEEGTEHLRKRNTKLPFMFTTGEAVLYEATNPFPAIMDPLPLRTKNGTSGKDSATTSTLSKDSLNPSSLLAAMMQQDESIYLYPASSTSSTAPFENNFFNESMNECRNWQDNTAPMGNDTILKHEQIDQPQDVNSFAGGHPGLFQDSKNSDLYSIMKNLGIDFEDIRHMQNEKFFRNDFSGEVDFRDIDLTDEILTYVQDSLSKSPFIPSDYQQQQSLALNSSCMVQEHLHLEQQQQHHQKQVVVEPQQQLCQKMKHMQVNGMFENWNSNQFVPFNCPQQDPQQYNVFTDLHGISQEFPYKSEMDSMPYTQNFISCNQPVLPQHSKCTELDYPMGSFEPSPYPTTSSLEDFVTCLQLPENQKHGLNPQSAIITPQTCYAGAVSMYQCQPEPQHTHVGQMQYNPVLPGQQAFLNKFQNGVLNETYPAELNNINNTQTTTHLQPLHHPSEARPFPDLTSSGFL
How it was run: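 Stably transfected human liver carcinoma cells (HG2L7.5c1; 20 DRE-firefly luciferase) were incubated 5 h, dosed, and kept 24 h at 37C. Agonism was scored from increased luciferase luminescence.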

[3] = qHTS assay to identify small molecule that activate the aryl hydrocarbon receptor (AhR) signaling pathway - cell viability counter screen (AID 743086);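 note: HepG2 liver cells carrying the AhR DRE luciferase reporter; series mostly up to about 70 µM; nearly all actives have a fitted effect of over 45% in size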
How it was run: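 Cytotoxicity counter screen: CellTiter-Fluor signal (30 min, 37 C) in 4000 HepG2 cells/well carrying the DRE-luciferase reporter, following 24 h compound exposure at 37 C.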

[4] = target: Peroxisome proliferator-activated receptor gamma (Homo sapiens) (UniProt P37231); assay: qHTS assay to identify small molecule agonists of the peroxisome proliferator-activated receptor gamma (PPARg) signaling pathway (AID 743094; active = well fitted activation curve with a large enough effect in the signal ratio in the repeat runs, not every such curve was filed as active; the % refers to the signal ratio)
Sequence of Peroxisome proliferator-activated receptor gamma (Homo sapiens) (P37231 whole entry, looked up): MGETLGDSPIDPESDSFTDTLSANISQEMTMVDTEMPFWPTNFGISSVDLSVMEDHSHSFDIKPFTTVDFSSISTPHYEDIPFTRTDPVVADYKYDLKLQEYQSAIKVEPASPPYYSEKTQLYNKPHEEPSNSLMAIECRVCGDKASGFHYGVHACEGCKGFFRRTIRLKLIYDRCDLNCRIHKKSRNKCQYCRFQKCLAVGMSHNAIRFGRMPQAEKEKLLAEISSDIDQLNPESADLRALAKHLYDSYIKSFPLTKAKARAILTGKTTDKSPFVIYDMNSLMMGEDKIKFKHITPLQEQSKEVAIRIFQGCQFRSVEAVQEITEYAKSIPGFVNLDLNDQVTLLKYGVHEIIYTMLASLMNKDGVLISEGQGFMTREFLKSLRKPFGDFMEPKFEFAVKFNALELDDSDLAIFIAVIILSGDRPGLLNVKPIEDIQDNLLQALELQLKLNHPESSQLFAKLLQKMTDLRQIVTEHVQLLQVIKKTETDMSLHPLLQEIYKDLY
How it was run: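 Quantitative HTS agonist mode: stable HEK293H line with UAS-beta-lactamase reporter under PPARg control, 17 h compound exposure at 37C, fluorescence after 1 h FRET substrate loading at room temperature.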

[5] = target: Peroxisome proliferator-activated receptor gamma (Homo sapiens) (UniProt P37231); assay: qHTS assay to identify small molecule antagonists of the peroxisome proliferator-activated receptor gamma (PPARg) signaling pathway (AID 743191; calls by dose curve; note: series mostly up to about 63 µM; nearly all actives have a fitted effect of over 30% in size)
How it was run: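 Beta-lactamase reporter under UAS control in HEK293H PPARg-bla cells; compound treatment 17 h at 37C. Read-out: fluorescence intensity after 1 h room-temperature incubation with LiveBLAzer B/G FRET substrate.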

[6] = qHTS assay to identify small molecule antagonists of the peroxisome proliferator-activated receptor gamma (PPARg) signaling pathway - cell viability counter screen (AID 743194); conditions: Potency: co-treated with 50 nM rosiglitazone; note: nearly all actives have a fitted effect of over 55% in size
How it was run: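 Viability was measured as CellTiter-Glo luminescence in GeneBLAzer PPARg UAS-bla HEK293H cells. These cells had been exposed 17 h at 37 C to compounds together with rosiglitazone at 50 nM final, with the beta-lactamase readout taken in the same wells.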

[7] = qHTS assay for small molecule agonists of the antioxidant response element (ARE) signaling pathway (AID 743202; active = well fitted activation curve with a large enough effect in the signal ratio in the repeat runs, not every such curve was filed as active; the % refers to the signal ratio)
How it was run: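 Quantitative high-throughput format in HepG2 cells bearing an integrated ARE-beta-lactamase reporter. Compound exposure lasted 16 h at 37 C, and fluorescence was read 2 h after adding LiveBLAzer B/G substrate at room temperature.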

[8] = qHTS assay for small molecule agonists of the antioxidant response element (ARE) signaling pathway - cell viability counter screen (AID 743203; calls by dose curve; note: nearly all actives have a fitted effect of over 55% in size)
How it was run: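 Seeded at 2,000 cells/well, ARE-bla HepG2 cells were incubated 5 hrs before compound addition. After 16 hrs of treatment at 37C with 5% CO2, CellTiter-Glo reagent was added and luminescence read 30 min later.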

[9] = qHTS assay for small molecule activators of the heat shock response signaling pathway - cell viability counter screen (AID 743209); note: nearly all actives have a fitted effect of over 50% in size
How it was run: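 First, HSE-bla HeLa cells were seeded at 1500 cells/well and kept overnight at 37 C. Next, compounds were pinned in and incubated 5 h. After the FRET substrate step, CellTiter-Glo was added and luminescence read 30 min later.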

[10] = qHTS assay for small molecule activators of the heat shock response signaling pathway (AID 743210; active = well fitted activation curve with a large enough effect in the signal ratio in the repeat runs, with a control signal flat, not every such curve was filed as active; the % refers to the signal ratio;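 note: HeLa cells with beta-lactamase reporter driven by heat shock elements; series mostly up to about 63 µM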)
How it was run: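 HeLa HSE-bla cells, overnight plating; cpd in DMSO 5 h, 37 C; LiveBLAzer B/G FRET substrate 2.5 h RT; fluorescence intensity read.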

[11] = qHTS assay to identify small molecule agonists of the peroxisome proliferator-activated receptor delta (PPARd) signaling pathway - cell viability counter screen (AID 743211); note: nearly all actives have a fitted effect of over 55% in size
How it was run: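 In the same wells used for beta-lactamase reporter measurement, cytotoxicity is scored by CellTiter-Glo. HEK293H PPARd-bla cells receive compound for 17 h at 37C following a 5 h settling period.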

[12] = target: Peroxisome proliferator-activated receptor delta (Homo sapiens) (UniProt Q03181); assay: qHTS assay to identify small molecule agonists of the peroxisome proliferator-activated receptor delta (PPARd) signaling pathway (AID 743212; calls by dose curve)
Sequence of Peroxisome proliferator-activated receptor delta (Homo sapiens) (Q03181 whole entry, looked up): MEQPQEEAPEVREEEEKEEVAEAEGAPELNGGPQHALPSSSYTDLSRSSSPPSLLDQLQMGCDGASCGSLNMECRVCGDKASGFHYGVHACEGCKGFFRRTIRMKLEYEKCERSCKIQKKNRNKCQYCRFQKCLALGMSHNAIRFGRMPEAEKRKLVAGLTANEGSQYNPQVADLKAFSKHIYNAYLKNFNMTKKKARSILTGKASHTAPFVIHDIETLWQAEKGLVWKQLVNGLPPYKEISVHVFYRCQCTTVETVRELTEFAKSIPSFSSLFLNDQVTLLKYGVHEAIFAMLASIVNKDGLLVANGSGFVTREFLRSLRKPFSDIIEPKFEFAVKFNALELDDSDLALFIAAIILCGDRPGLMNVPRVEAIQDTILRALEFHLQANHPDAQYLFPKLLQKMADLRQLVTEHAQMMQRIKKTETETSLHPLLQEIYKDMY
How it was run: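 HEK293H PPARd-bla cells; 5 h preincubation 37 C/5% CO2; compound (DMSO) 37 C; LiveBLAzer B/G FRET substrate 2 h RT; fluorescence intensity.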

[13] = target: Peroxisome proliferator-activated receptor delta (Homo sapiens) (UniProt Q03181); assay: qHTS assay to identify small molecule antagonists of the peroxisome proliferator-activated receptor delta (PPARd) signaling pathway (AID 743215; active = well fitted inhibition curve with a large enough effect in the signal ratio in the repeat runs, not every such curve was filed as active; the % refers to the signal ratio;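 note: cells stimulated with agonist L165041 at 300 nM final during compound exposure; series mostly up to about 62 µM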)
How it was run: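 Inhibition of L165041-driven (300 nM final) PPARd signaling is scored in HEK293H UAS-bla cells. Exposure lasts 17 h at 37 C; beta-lactamase activity is then read by FRET substrate fluorescence after 2 h at room temperature.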

[14] = target: Bile acid receptor (Homo sapiens) (UniProt Q96RI1); assay: qHTS assay to identify small molecule antagonists of the farnesoid-X-receptor (FXR) signaling pathway (AID 743217; active = well fitted inhibition curve with a large enough effect in the signal ratio in the repeat runs, not every such curve was filed as active; the % refers to the signal ratio)
Sequence of Bile acid receptor (Homo sapiens) (Q96RI1 whole entry, looked up): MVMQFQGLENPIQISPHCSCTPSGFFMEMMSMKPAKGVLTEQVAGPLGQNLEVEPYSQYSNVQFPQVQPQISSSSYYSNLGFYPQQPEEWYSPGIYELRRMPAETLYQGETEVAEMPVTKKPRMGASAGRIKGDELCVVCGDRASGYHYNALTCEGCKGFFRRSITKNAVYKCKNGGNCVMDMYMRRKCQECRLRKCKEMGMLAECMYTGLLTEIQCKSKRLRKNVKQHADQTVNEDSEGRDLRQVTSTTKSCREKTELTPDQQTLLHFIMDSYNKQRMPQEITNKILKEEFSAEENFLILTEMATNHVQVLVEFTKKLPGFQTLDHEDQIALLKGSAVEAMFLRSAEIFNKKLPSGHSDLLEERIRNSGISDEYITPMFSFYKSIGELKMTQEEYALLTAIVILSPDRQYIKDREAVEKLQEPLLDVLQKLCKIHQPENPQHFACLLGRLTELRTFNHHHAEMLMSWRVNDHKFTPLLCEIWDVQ
How it was run: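 Antagonist mode against 50 uM (final) chenodeoxycholic acid stimulation in FXR-bla HEK 293T cells, 16 h at 37 °C. Inhibition detected as reduced beta-lactamase activity via LiveBLAzer B/G FRET fluorescence after 2 h at room temperature.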

[15] = qHTS assay to identify small molecule agonists of the farnesoid-X-receptor (FXR) signaling pathway - cell viability counter screen (AID 743218); note: nearly all actives have a fitted effect of over 45% in size
How it was run: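 Cytotoxicity counter-screen run in parallel, same wells: FXR-UAS-bla HEK 293T cells dosed 16 h at 37 C, viability read by CellTiter-Glo luminescence after 30 min at room temperature.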

[16] = target: Bile acid receptor (Homo sapiens) (UniProt Q96RI1); assay: qHTS assay to identify small molecule agonists of the farnesoid-X-receptor (FXR) signaling pathway (AID 743220; active = well fitted activation curve with a large enough effect in the signal ratio in the repeat runs, not every such curve was filed as active; the % refers to the signal ratio)
How it was run: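 Beta-lactamase reporter under UAS control in GeneBLAzer FXR HEK 293T cells (5000/well) measured with LiveBLAzer FRET substrate after 2 h at room temperature. Compound exposure lasted 16 h at 37C.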

[17] = qHTS assay to identify small molecule antagonists of the farnesoid-X-receptor (FXR) signaling pathway - cell viability counter screen (AID 743221; active = well fitted cell-killing curve with a large enough effect in the repeat runs, not every such curve was filed as active; note: nearly all actives have a fitted effect of over 50% in size)
How it was run: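 Here viability was scored by luminescence after CellTiter-Glo addition to wells already read for beta-lactamase. Prior treatment: compound plus CDCA (50 uM final), 16 h, 37 C, HEK 293T FXR-bla cells.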

[18] = target: Vitamin D3 receptor (Homo sapiens) (UniProt P11473); assay: qHTS assay to identify small molecule agonists of the vitamin D receptor (VDR) signaling pathway (AID 743222; calls by dose curve)
Sequence of Vitamin D3 receptor (Homo sapiens) (P11473 whole entry, looked up): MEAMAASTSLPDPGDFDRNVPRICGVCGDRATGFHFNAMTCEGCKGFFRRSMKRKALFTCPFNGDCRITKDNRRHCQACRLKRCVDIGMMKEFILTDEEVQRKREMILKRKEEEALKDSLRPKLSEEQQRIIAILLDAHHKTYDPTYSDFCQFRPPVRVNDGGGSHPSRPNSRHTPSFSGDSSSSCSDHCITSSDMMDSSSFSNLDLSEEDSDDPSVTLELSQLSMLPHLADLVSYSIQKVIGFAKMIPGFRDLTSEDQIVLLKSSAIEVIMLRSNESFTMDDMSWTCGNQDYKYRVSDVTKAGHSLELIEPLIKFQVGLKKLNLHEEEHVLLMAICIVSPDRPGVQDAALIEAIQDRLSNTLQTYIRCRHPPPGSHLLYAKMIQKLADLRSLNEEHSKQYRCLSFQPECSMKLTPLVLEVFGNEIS
How it was run: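 Quantitative HTS agonist-mode screen: compounds in DMSO were pin-transferred onto VDR-bla cells and incubated 16 h at 37C, 5% CO2. Reporter activity was detected with LiveBLAzer B/G FRET substrate after 2 h at room temperature.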

[19] = target: Vitamin D3 receptor (Homo sapiens) (UniProt P11473); assay: qHTS assay to identify small molecule antagonists of the vitamin D receptor (VDR) signaling pathway (AID 743223; active = well fitted inhibition curve with a large enough effect in the signal ratio in the repeat runs, not every such curve was filed as active; the % refers to the signal ratio)
How it was run: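 Inhibition of agonist-driven VDR signalling is scored in VDR-bla cells: 3 nM final 1alpha,25-dihydroxyvitamin D3 plus compound, 16 h at 37C, then beta-lactamase detection by FRET substrate fluorescence after 2 h.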

[20] = qHTS assay to identify small molecule antagonists of the peroxisome proliferator-activated receptor delta (PPARd) signaling pathway - cell viability counter screen (AID 743213); note: nearly all actives have a fitted effect of over 50% in size
How it was run: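 CellTiter-Glo was added to PPARd-bla HEK293H wells following 17 h compound treatment in the presence of 300 nM L165041. Luminescence was recorded after 30 min at room temperature.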

Measured: Potency

CCNc1nc(Cl)nc(NC(C)(C)C)n1
inactive: [1] | [2] | [3] | [4] | [5] | [6] | [7] | [8] | [9] | [10] | [11] | [12] | [13] | [14] | [15] | [16] | [17] | [18] | [19]

ClCC1CO1 (stereo unspecified)
inactive: [1] | [2] | [3] | [4] | [5] | [6] | [7] | [8] | [10] | [11] | [13] | [15] | [18] | [19]

C=CCc1cc(OC)c2c(c1)OCO2
inactive: [1] | [2] | [3] | [4] | [5] | [6] | [7] | [8] | [9] | [10] | [11] | [20] | [13] | [15] | [17] | [18] | [19]

c1cncc([C@@H]2CCCCN2)c1
inactive: [1] | [2] | [3] | [4] | [5] | [7] | [8] | [9] | [10] | [11] | [12] | [13] | [15] | [17] | [18] | [19]

CN=CNc1ccc(C)cc1C
inactive: [1] | [2] | [3] | [4] | [5] | [6] | [8] | [9] | [10] | [11] | [12] | [20] | [15] | [18] | [19]

CC(C)N(Cc1ccccc1)C(=O)C(C)(C)C
inactive: [1] | [2] | [3] | [4] | [5] | [7] | [8] | [9] | [10] | [11] | [13] | [15] | [16] | [17] | [18] | [19]

C[N+]1(C)CCCCC1
inactive: [1] | [2] | [3] | [4] | [5] | [7] | [8] | [9] | [10] | [12] | [20] | [13] | [15] | [18] | [19]

COC(=O)[C@@H](N)CCCN/C(N)=N/[N+](=O)[O-]
inactive: [1] | [2] | [3] | [4] | [5] | [6] | [8] | [9] | [10] | [11] | [13] | [14] | [16]

CNC(=O)NC(O)C(Cl)(Cl)Cl (stereo unspecified)
inactive: [1] | [2] | [3] | [4] | [6] | [7] | [8] | [9] | [10] | [11] | [12] | [13] | [15] | [17] | [18] | [19]

COP(=O)(O)OC
inactive: [1] | [2] | [3] | [4] | [6] | [7] | [8] | [9] | [10] | [11] | [20] | [13] | [14] | [15] | [16] | [17]

CCOC1Oc2ccc(OS(C)(=O)=O)cc2C1(C)C (stereo unspecified)
inactive: [1] | [2] | [3] | [4] | [5] | [6] | [9] | [11] | [12] | [20] | [13] | [15] | [17] | [18]

COc1ccc(C=O)cc1O
inactive: [1] | [2] | [3] | [4] | [6] | [7] | [8] | [9] | [10] | [11] | [12] | [20] | [13] | [14] | [15] | [16]

BrCCc1ccccc1
inactive: [1] | [2] | [3] | [4] | [6] | [7] | [8] | [9] | [10] | [11] | [12] | [20] | [13] | [15] | [17]

CCOC(=O)NC(C)(C)Cc1ccc(Cl)cc1
inactive: [1] | [2] | [3] | [4] | [6] | [7] | [8] | [9] | [10] | [11] | [20] | [13] | [14] | [15] | [16] | [17] | [18] | [19]

ClCOCCl
inactive: [1] | [2] | [3] | [4] | [6] | [7] | [8] | [9] | [10] | [11] | [20] | [13] | [14] | [15] | [16] | [18]

CCNc1nc(NCC)nc(SC)n1
inactive: [1] | [2] | [3] | [4] | [5] | [8] | [9] | [10] | [11] | [15] | [17] | [18] | [19]

O=C(Cl)C(Cl)Cl
inactive: [1] | [2] | [3] | [4] | [6] | [7] | [8] | [9] | [10] | [11] | [12] | [20] | [13] | [15] | [17] | [18] | [19]
